# Most compounds without a hit are left out; they make up all but 19% or so of the library.
# KB-3-1 tox: KB-3-1 parental cell cytotoxicity | KB-3-1 viability, CellTiter-Glo ATP luminescence, 72 h | Potency, µM (doses to about 46.1 µM), most hits filed as cytotoxic | hit rate 1.4% among 400,000; note: nearly all actives have a fitted effect of over 60% in size
#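 Cells are dispensed, compounds pinned in, plates held at 37 °C for 72 h, then CellTiter-Glo is added and luminescence read after 10 minutes. Cell line: parental KB-3-1 in phenol-red-free DMEM, 10% FBS.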
# TDP1 cell noCPT: qHTS for Inhibitors of human tyrosyl-DNA phosphodiesterase 1 (TDP1): qHTS in cells in absence of CPT. DT40 Tdp1-/- hTDP1 cells, no CPT, ATP luminescence, 48 h. Potency, µM (top dose mostly 46.2 µM), without a hit: at the top dose activity change, negative = growth inhibition, usual class: inhibitors. hit rate 15% among 420,000. AID 686978, 2013; note: nearly all actives have a fitted effect of over 55% in size
#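 Cells were dispensed at 400 per well, compounds added by pin tool, plates incubated ≥48 hr at 37 °C, then CellTiter-Glo added for 30 min at room temperature before luminescence reading. Line: DT40 Tdp1-/- complemented with hTDP1; camptothecin omitted.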
# HT1080 IDH1KD tx: toxicity to HT-1080 IDH1 knockdown cells (counter line). HT-1080 IDH1 knockdown viability, ATP luminescence, 48 h. Potency, µM (titrated, usually from 46.1 µM), for inactives: top-dose activity, negative = toxicity, usual class: cytotoxic. hit rate 2% among 360,000. AID 686971;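 note: 0% = DMSO wells and -100% = cell-free medium wells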
#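 Assay cells: HT-1080 with IDH1 knockdown, 750 per well, RPMI/5% FBS. Exposure: 48 h at 37 °C following 2 h pre-incubation. Read: CellTiter-Glo luminescence; fitted concentration-response, curve class assigned.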
# KB-V1 cytotox: KB-V1 MDR subline cytotoxicity; KB-V1 MDR cells viability, CellTiter-Glo, 72 h; Potency, µM (titrated, usually from 46.1 µM), actives largely listed as cytotoxic; hit rate 3.4% among 400,000; AID 1347076; note: nearly all actives have a fitted effect of over 60% in size
#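 Drug-selected KB-V1 cells, grown in DMEM lacking phenol red with 10% FBS, receive compound titrations; after three days at 37 degrees C, surviving cell ATP is quantified by CellTiter-Glo luminescence and responses normalized and curve-fitted.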
# DT40 TDP1 CPT: growth inhibition of DT40 Tdp1-/-;hTDP1 cells with camptothecin (screen for TDP1 inhibitors); chicken DT40 Tdp1-/-;hTDP1 cells + 20 nM CPT, ATP luminescence, 48 h; Potency, µM (series often up to 46.2 µM), without a hit: at the top dose activity change, negative = growth inhibition, usual class: inhibitors; hit rate 12% among 420,000; note: nearly all actives have a fitted effect of over 55% in size
#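 Chicken DT40 Tdp1-/- cells stably complemented with human TDP1 were seeded at 400 cells/well in medium containing 20 nM camptothecin, exposed to pin-transferred compounds, and grown at 37 °C for at least 48 hr. Viability was read as ATP luminescence.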
# HT1080-NT tox: kills 2HG-producing HT-1080-NT fibrosarcoma cells; HT-1080-NT fibrosarcoma viability, CellTiter-Glo ATP luminescence, 48 h; Potency, µM (series often up to 46.1 µM), for inactives: top-dose activity, negative = less viability, usual class: cytotoxic; hit rate 1.6% among 360,000; AID 686970;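 note: NT is the 2HG producing partner of a matched IDH1 knockdown line; 0% = DMSO-treated cells and -100% = media-only wells without cells; nearly all actives have a fitted effect of over 55% in size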
#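 Viability of the 2HG-overproducing fibrosarcoma line after 48 hours of compound exposure at 37 degrees C was determined by luminescence with CellTiter-Glo, and concentration-effect curves were then fitted and categorized.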
# The depositor's hits bear a star; i = inactive; ? = inconclusive; · = no result shown. Calls come from the whole dose curve; as a rule, active = well fitted curve in the direction sought with a large enough effect; inconclusive = small, poorly fitted or top-dose-only effect, or another doubt; inactive = no such curve, though single readings can be large; an effect the other way counts as inactive or inconclusive. Unless noted, % is set by controls: 0 for no effect and ±100 for the full control effect; potency is the fitted concentration of half-maximal effect.
SMILES,KB-3-1 tox,TDP1 cell noCPT,HT1080 IDH1KD tx,KB-V1 cytotox,DT40 TDP1 CPT,HT1080-NT tox
Cc1ccc(OCCOCCn2c(-c3ccc(Cl)cc3)nc3ccccc3c2=O)cc1,i,-9%,·,i,-18%,·
CCNC(=O)c1cc2c(c(-c3cccc(-c4ccccc4F)c3)n1)[C@H](CCO)N(C(=O)CC)C2,?,5.8µM*,?,18µM*,7.3µM*,?
CCOc1ccc(S(=O)(=O)NC2CCCC2)cc1,i,-9%,7%,i,-25%,10%
CC(C)(C)n1[nH]c2c3c(ccc2c1=O)C(=O)c1ccccc1C3=O,?,7.3µM*,?,?,8.2µM*,?
Cc1cc(C)cc(NS(=O)(=O)c2ccc(N3CCCCS3(=O)=O)cc2)c1,i,15µM*,·,?,12µM*,·
COCCNC(=S)Nc1ccccc1Cc1ccccc1,?,14%,3%,i,2%,5%
CCC(C)Sc1nc2c(c(=O)[nH]1)C(c1cccs1)C1=C(CCCC1=O)N2 (configuration not stated),i,21µM*,-19%,i,?,-28%
CCCc1nc([N+](=O)[O-])c(S(=O)(=O)c2ccccc2)n1CC(C)C,?,3.3µM*,?,i,16µM*,-10%
O=C(c1ccc([N+](=O)[O-])o1)N1CCc2ccccc2C1,i,15µM*,-22%,?,21µM*,-2%
CC(C)N1C(=O)CCC1C(=O)NCc1cccs1 (configuration not stated),i,5%,5%,i,3%,5%
CC12CNCC(C)(CN(C(c3ccccc3)c3ccccc3)C1)C2,?,13µM*,?,i,16µM*,?
Cc1ccc(NS(=O)(=O)c2cc3c(cc2Cl)NC(=O)C3)cc1C,i,·,·,i,·,·
COc1ccc(C(=O)c2sc3nc(-c4ccccc4)ccc3c2N)cc1OC,i,13µM*,-28%,i,16µM*,-29%
Cn1ccnc1C1CCCCN1Cc1nc(-c2ccc3c(c2)OCO3)no1 (configuration not stated),i,-8%,-8%,i,0%,-8%
NC1(C#Cc2ccc3c(=O)c4ccccc4sc3c2)CCCCC1,i,?,-4%,i,26µM*,-1%
COc1ccc(S(=O)(=O)N2CCN(c3c(C)cccc3C)CC2)cc1OC,i,-19%,-13%,i,?,-11%
O=C(NC1CCN(Cc2ccccc2)CC1)c1ccc(CS(=O)c2ccccc2Cl)o1 (configuration not stated),i,?,-1%,i,?,-5%
NC(=S)NNc1cc(Cl)cc(Cl)c1,i,?,-19%,i,13µM*,-15%
Cc1cccc(N2CCN(Cc3nnc(-c4ccc5c(c4)OCO5)o3)CC2)c1C,i,-3%,·,i,-4%,·
COc1cccc(S(=O)(=O)N(C)C[C@@H]2OCc3cn(nn3)CCCC(=O)N([C@H](C)CO)C[C@H]2C)c1,i,?,3%,i,-22%,11%
CCCCNC(=O)CCC(=O)Nc1ccc2nc(N3CCN(C)CC3)cc(C)c2c1,i,-2%,0%,i,-2%,-3%
CCCS(=O)(=O)NC(=O)C1(C)CCCN(C(=O)c2ccc(OC)cc2)C1 (configuration not stated),i,9%,15%,i,-4%,24%
CCCN(CCC)C(=O)Cn1c(=O)n(-c2ccc(Cl)c(Cl)c2)c(=O)c2c(C)c(C(=O)N(C)C)sc21,·,-6%,·,·,-16%,·
CC(C)CN(C(=O)COC(=O)CCSc1ccc(Cl)cc1)c1c(N)n(Cc2ccccc2)c(=O)[nH]c1=O,i,18µM*,-2%,i,?,-1%
CCn1c(=O)c(C(=O)NNC(=O)c2cccc(Cl)c2)c(O)c2ccccc21,i,?,?,?,23µM*,13µM*
SMILES,KB-3-1 tox,TDP1 cell noCPT,HT1080 IDH1KD tx,KB-V1 cytotox,DT40 TDP1 CPT,HT1080-NT tox
COc1ccccc1CCC(=O)OCC(=O)Nc1ccc(C(N)=O)cc1,i,-99%,7%,i,15µM*,9%
CC(=O)NCCNC(=O)c1ccc(NC2=NC3CS(=O)(=O)CC3S2)cc1 (configuration not stated),i,3%,6%,i,0%,?
CC(C)COc1ccc(C(=O)Nc2cc(S(=O)(=O)N3CCOCC3)ccc2N2CCCC2)cc1,i,26µM*,0%,i,16µM*,-6%
Cc1cc(C)nc(N/C(=N\S(=O)(=O)Cc2ccccc2)Nc2ccc(F)c(Cl)c2)n1,i,26µM*,11%,i,18µM*,4%
Cc1cc(C)c2c(=O)cc(CSc3n[nH]c(C)n3)[nH]c2c1,i,-22%,·,?,-4%,·
O=c1c2ccccc2cnn1-c1nc2ccccc2[nH]1,?,3.7µM*,3.7µM*,?,4.1µM*,3.7µM*
COc1ccc2nc(N3C(=O)/C(=C/c4ccc(Cl)cc4)NC3=S)sc2c1,?,21µM*,21%,?,?,14%
CCOC(=O)c1cc(S(=O)(=O)N2CCN(c3ccc(F)cc3)CC2)[nH]n1,i,18µM*,·,i,16µM*,·
C=CCOC(=O)C1=C[C@H](c2cn(C(C)=O)c3ccccc23)C[C@H](OCc2ccc(CO)cc2)O1,i,21µM*,-10%,i,?,-12%
CCC(c1nnnn1-c1c(C)cccc1C)N1CCN(CC)CC1 (configuration not stated),i,-10%,13%,i,-2%,12%
CC1CCN(c2ncnc3c2nnn3C)CC1,i,-15%,·,i,-20%,·
O=C(OCc1nnc(-c2ccc(Br)cc2)o1)c1cncc(Br)c1,i,-12%,28%,i,2%,27%
O=C1C=C(Nc2ccc(O)cc2)C(=O)c2ccccc21,?,13µM*,21µM*,?,15µM*,26µM*

# Bioassay records: PubChem, National Center for Advancing Translational Sciences (NCATS)
